# Assay outcomes (PubChem BioAssay)
# A selection: hits, their analogues and other compounds. The true share with any hit is near 15%.
# TDP1 cell noCPT – qHTS for Inhibitors of human tyrosyl-DNA phosphodiesterase 1 (TDP1): qHTS in cells in absence of CPT; AID 686978, 2013; hit rate 15% among 420,000; Potency, µM (doses to about 46.2 µM), hits mostly inhibitors; DT40 Tdp1-/- hTDP1 cells, no CPT, ATP luminescence, 48 h; also: nearly all actives have a fitted effect of over 55% in size
#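 Compound effects on proliferation are scored in DT40 Tdp1-/-;hTDP1 cells in the absence of CPT. ATP levels (CellTiter-Glo luminescence) are recorded after a ≥48 hr, 37 °C incubation.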
# ELG1 DNA repair – blocks ELG1-dependent DNA repair in HEK293T cells | hit rate 2.3% among 330,000 | Potency, µM (series often up to 46.1 µM), most hits filed as inhibitors | HEK293T ELG1-luciferase reporter, luminescence, 16 h; DNA damage induced by 5-fluorouridine; also: nearly all actives have a fitted effect of over 55% in size
#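 In this reporter screen, reduction of luminescence relative to DMSO vehicle indicated activity. Compounds and 5-fluorouridine were added together to 2,000 cells per well, incubated for 16 hr at 37 °C, then developed with ONE-Glo.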
# 12-LOX inh – inhibitors of human 12S-lipoxygenase ALOX12 | P18054 | purified 12hLO, xylenol orange hydroperoxide absorbance | Potency, µM (doses to about 108 µM), hits mostly inhibitors | hit rate 1.1% among 580,000 | AID 1671190
# Target sequence (P18054 whole entry, looked up): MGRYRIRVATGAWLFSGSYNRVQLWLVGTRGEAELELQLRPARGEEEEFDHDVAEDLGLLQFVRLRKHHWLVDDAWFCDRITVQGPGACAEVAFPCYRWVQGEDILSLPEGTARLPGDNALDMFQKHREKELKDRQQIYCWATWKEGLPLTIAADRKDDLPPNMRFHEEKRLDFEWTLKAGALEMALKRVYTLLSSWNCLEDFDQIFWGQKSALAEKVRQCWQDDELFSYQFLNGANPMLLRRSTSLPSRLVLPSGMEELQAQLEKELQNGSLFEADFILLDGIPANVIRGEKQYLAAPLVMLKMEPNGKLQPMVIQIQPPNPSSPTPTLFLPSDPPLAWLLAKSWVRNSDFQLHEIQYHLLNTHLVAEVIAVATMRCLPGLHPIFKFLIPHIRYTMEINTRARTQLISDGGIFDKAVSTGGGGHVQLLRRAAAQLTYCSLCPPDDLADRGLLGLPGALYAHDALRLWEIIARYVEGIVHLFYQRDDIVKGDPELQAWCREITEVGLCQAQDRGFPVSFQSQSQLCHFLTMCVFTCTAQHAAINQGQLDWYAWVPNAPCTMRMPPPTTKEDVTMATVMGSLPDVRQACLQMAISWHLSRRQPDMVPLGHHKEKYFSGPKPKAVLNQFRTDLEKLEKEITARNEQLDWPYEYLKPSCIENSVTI
#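 Purified human 12hLO (150 nM final) in 25 mM Hepes, 0.01% Triton X-100, pH 7.0 was preincubated 15 min at room temperature with compound. Then 40 uM arachidonic acid was added, 30 min. Hydroperoxide was read by Fe-XO absorbance ratio 573/405 nm.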
# VP16 counter – counter-screen for ROR gamma inhibitors: Gal4-VP16 reporter | Drosophila S2 Gal4-VP16 UAS-luciferase, luminescence, 20 h | AID 2546 | Potency, µM (highest dose often 53.6 µM), hits mostly inhibitors | hit rate 3.5% among 310,000;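 also: Gal4-VP16 expression switched on by copper sulfate through the metallothionein promoter; nearly all actives have a fitted effect of over 50% in size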
# RORgamma inh – blocks mouse ROR gamma transcriptional activity; P51450; Drosophila S2 Gal4-RORgamma UAS-luciferase reporter, 20 h; Potency, µM (series often up to 53.6 µM), hits mostly inhibitors; hit rate 5.4% among 310,000; also: nearly all actives have a fitted effect of over 60% in size
#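 ROR gamma transcriptional activity was tracked as Gal4-UAS luciferase output in stably transfected Drosophila Schneider cells, with compound added 1 hr before 700 uM copper sulfate induction and a 20 hr ambient-temperature incubation.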
# DT40 TDP1 CPT – DT40-hTDP1 cell growth loss with CPT; Potency, µM (top dose mostly 46.2 µM), hits mostly inhibitors; hit rate 12% among 420,000; AID 686979; chicken DT40 Tdp1-/-;hTDP1 cells + 20 nM CPT, ATP luminescence, 48 h; also: nearly all actives have a fitted effect of over 55% in size
#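 Chicken DT40 Tdp1-/- cells stably complemented with human TDP1 were seeded at 400 cells/well in medium containing 20 nM camptothecin, exposed to pin-transferred compounds, and grown at 37 °C for at least 48 hr. Viability was read as ATP luminescence.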
# Numbers stand for hits; – = inactive; ? = inconclusive; · = no result shown; [ ] = another dose, or the depositor's remark. Calls follow the shape of the dose curve; as a rule, active = well fitted curve in the direction sought with a large enough effect; inconclusive = small, poorly fitted or top-dose-only effect, or another doubt; inactive = no such curve, though single readings can be large; an effect the other way counts as inactive or inconclusive.
SMILES,TDP1 cell noCPT,ELG1 DNA repair,12-LOX inh,VP16 counter,RORgamma inh,DT40 TDP1 CPT
COc1cc2c(cc1OC)CN(C(=O)c1cccc(S(=O)(=O)N3CCc4ccccc43)c1)CC2,16.4µM,?,–,·,·,20.6µM
Cc1ccccc1OCCN(C)Cc1cc(=O)oc2c(C)c(O)ccc12,·,·,–,·,·,·
Cc1cc(=O)oc2cc(OCC(=O)NCC3(N(C)C)CCCCCC3)ccc12,·,·,–,·,·,·
COc1cccc(C(C)(O)c2nc(-c3ccc4ccccc4c3)cs2)c1 (configuration not stated),?,·,–,·,·,?
Cc1ccc(C)c(S(=O)(=O)N2CCCCC2CCNC(=O)C(=O)NCc2cccnc2)c1 (configuration not stated),?,–,–,·,·,?
COc1cc(/C=C(\C#N)c2nc3c(s2)CCCC3)ccc1O,·,?,·,?,8.91µM,·
CC1Cc2nc(SCC(=O)N3CCCCC3)n(-c3ccc(F)cc3)c(=O)c2S1 (configuration not stated),·,·,–,·,·,·
COc1ccc(NC(=O)c2cccnc2NCCc2ccccc2)cc1,?,–,45µM,–,?,21µM
S=C(Nc1ccc2c(c1)OCO2)N1CCN(Cc2ccco2)CC1,–,?,–,11µM,11µM,?
COc1ccc(F)cc1C(=O)C(=O)O,·,·,8.9µM,·,·,·
CCC(/C=C/[C@@H](C)[C@H]1CCC2C3CC=C4C[C@@H](O)CC[C@]4(C)C3CC[C@@]21C)C(C)C (some centres not stated),·,·,–,·,·,·
CCOc1ccc2nc(-c3ccccc3)[nH]c2c1,20.6µM,?,–,?,?,9.2µM
Cc1ccc(Cl)cc1N1CCN(C(=O)CCC(=O)Nc2ccc3nc(N4CCC(C)CC4)cc(C)c3c2)CC1,13µM,·,–,·,·,23µM
Cc1ccc(-n2nnnc2C(Cl)(Cl)c2nnnn2-c2ccc(C)cc2)cc1,2.6µM,–,?,7.1µM,18µM,2.9µM
COCCN1CCC(CN(CC2CCCO2)C(=O)c2cc(Cl)cn2C)CC1 (configuration not stated),·,·,–,·,·,·
CN(C)CCCCOc1ccc(F)cc1,?,–,–,–[10 µM],–,–
CCOc1ccc(CCN2C(=S)N([C@@H](Cc3ccccc3)CN3CCCC3CN3C(=S)NC[C@@H]3Cc3ccccc3)C[C@@H]2Cc2ccc(O)cc2)cc1 (some centres not stated),23.1µM,·,?,·,·,20.6µM
Oc1ccc(C[C@H]2CNC(=S)N2CC2CCCN2C[C@H](Cc2ccc(O)cc2)N2C[C@H](Cc3ccccc3)N(CCc3ccccc3)C2=S)cc1 (some centres not stated),20.6µM,·,–,·,·,?
CC(C)N(C(=O)Cn1cc(S(=O)(=O)Cc2ccc(Cl)cc2)c2ccccc21)C(C)C,?,·,–,·,·,?
O=C(/C=C/c1ccc(F)cc1)Nc1cc(S(=O)(=O)N2CCOCC2)ccc1N1CCCC1,?,–,–,–,?,–
COc1ccc(S(=O)(=O)N2CCc3ccccc32)cc1C(=O)Nc1ccc(NC(C)=O)cc1,?,–,–,·,·,?
COC(=O)c1ccc(NC(=O)c2cccc(N3C(=O)CCC3=O)c2)cc1,–,–,–,·,·,–
c1ccc(NCc2cccs2)cc1,·,·,–,·,·,·
Cc1ccc(C(=O)N2CCC3(CC2)N(c2ccccc2)C(=O)CS3(=O)=O)c(C)c1,·,·,–,·,·,·
CC(C)(C)C(=O)Nc1ncc(C(F)(F)F)cc1Cl,–,–,–,–,–,–
SMILES,TDP1 cell noCPT,ELG1 DNA repair,12-LOX inh,VP16 counter,RORgamma inh,DT40 TDP1 CPT
O=C(NCCc1ccccc1)c1ccc(CSc2nc3ccncc3n2Cc2cccc(F)c2)cc1,12µM,·,–,·,·,13µM
Cc1c(C)n(Cc2ccccn2)c2ncnc(NCc3ccccn3)c12,·,·,–,·,·,·
Cc1cccc(N/C=C/c2onc(C)c2[N+](=O)[O-])c1,9.2µM,·,–,–,–,?
COC(=O)c1c(-c2cccs2)csc1NC(=O)c1ccc(C(C)(C)C)cc1,15µM,·,?,·,·,16µM
CC(C)C(=O)NC(c1ccccc1)c1cc([N+](=O)[O-])c2cccnc2c1O (configuration not stated),?,?,?,?,6.3µM,18µM
Cc1nn(C)cc1C(=O)Nc1cc(Oc2ccc(Cl)cc2)cc([N+](=O)[O-])c1,?,–,–,?,–,?
O=C(N/N=C/c1ccccc1OC(=O)c1ccc2c(c1)OCO2)c1cccc(F)c1,1.3µM,–,–,?,12.6µM,1.16µM
c1ccc(COn2c(-c3ccccc3)nc3c2CCc2nonc2-3)cc1,25.9µM,?,–,–,–,?
CCn1cc(C(=O)NC2CCCCC2C)c(=O)c2ccc(C)nc21 (configuration not stated),11µM,·,16µM,–,–,?
CCCCNc1c(-c2ccc(OC)c(SC3CCCCC3)c2)nc2ccc(Cl)cn12,23µM,–,?,·,·,21µM
O=C(N/N=C/c1ccccc1O)c1ccc2c(c1)OCO2,4.11µM,?,–,1.78µM,0.562µM,5.17µM
CC(OC(=O)Cn1cnc2c1c(=O)n(C)c(=O)n2C)C(=O)Nc1ccc(F)cc1 (configuration not stated),·,·,–,·,·,·
NC(=O)c1ccsc1NC(=O)COC(=O)c1ccc(Cl)cc1F,·,·,–,·,·,·
COc1ccccc1N1CCc2c(C)nc3c(OC)cccc3c21,4.1µM,–,·,–,–,5.8µM
Clc1ccccc1CNCCN1CCCC1,·,·,–,·,·,·
CC(C)CN1CCOC(CNC(=O)CSc2cc(C(=O)NC3CC3)c3ccccc3n2)C1 (configuration not stated),·,·,–,·,·,·
